PolyA inhibitor: polyadenylation inhibitors in yeast reporter cells, primary screen, luminescence, S. cerevisiae. S. cerevisiae SKY197-pL101 polyadenylation reporter, beta-gal luminescence; efflux-impaired pdr1/pdr3 knockout yeast; score 100 = 6 SD above DMSO. activity score, % at 12 µM. 0.02% of 300,000 active. AID 1875, 2009;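 active = lowest replicate activity score at least 50, where 100 means six control SD above control mean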;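 note: yeast exposed to compound for 9 h at 30 °C; higher score means more reporter readthrough which indicates perturbed polyadenylation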
NALP1 inh: NALP1 inflammasome inhibitors in reconstituted yeast, colorimetric, S. cerevisiae, triplicate retest | S. cerevisiae NALP1/ASC/caspase-1 growth, X-gal OD620, 72 h | 0.61% of 280,000 active | inhibition, % at 10 µM | AID 2071, 2009; in the data active = inhibition mostly above about 24%, no sharp cut-off; inactive = mostly below about 32%
NLRP3 yeast inh: NALP3 inflammasome inhibitors in reconstituted yeast, primary screen, luminescence, uHTS; Yeast reconstituted NLRP3/ASC/caspase-1, beta-gal luminescence, 24 h; inhibition, % at 10 µM; 0.39% of 330,000 active;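 active = inhibition of 50% or more; inactive = inhibition below 50%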
Mot1-301 SUMO: yeast Mot1-301 growth rescue at high temperature, primary screen, SUMOylation pathway inhibitor project, S. cerevisiae, ATP luminescence, 38.5C | AID 2716, 2010 | growth rescue, % at 18.8 µM | 1% of 320,000 active | S. cerevisiae Mot1-301 growth rescue; percent above DMSO median, 100 means doubled;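 active = every valid replicate shows activation above 250% relative to neutral control wells; inactive = the rest, any valid replicate at or below 250%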
Mot1 SUMO dose: growth restoration of Mot1-301 yeast on galactose, dose response, SUMO pathway inhibitor project, whole organism, S. cerevisiae, ATP luminescence, cherry-picked samples | growth activity, percent, % at 42 µM | S. cerevisiae Mot1-301 galactose growth, 24 h; -100 = growth of slx-deleted rescue strain | shares compounds with Mot1-301 SUMO | 2,300 tested, under 10 active;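 active = Signal drops as the depositor expects, and the fitted half-maximal dose is no more than ten times the top valid tested dose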;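 note: more negative values mean stronger growth rescue toward the control strain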
Each line names hits and unclear results; the compound was inactive in the other large screens (follow-up assays come after a bar, where shown). The list is not random: actives were taken first. Their share in the collection is about 1.8%.

Fc1ccc(-c2cc(C(F)(F)F)nc(NCc3cccs3)n2)cc1	Mot1-301 SUMO 458 | Mot1 SUMO dose inactive
COc1ccc(C(=O)N/C(=C\c2cc(OC)c(OC)cc2[N+](=O)[O-])C(=O)NCC(=O)O)cc1	none
COC(=O)C(CC(C)C)NC(=O)CNC(=O)c1ccccc1C (stereo unspecified)	Mot1-301 SUMO active | Mot1 SUMO dose inactive
O=C(C[n+]1ccc(C(=O)N/N=C/c2ccc(Cl)cc2Cl)cc1)c1ccccc1	Mot1-301 SUMO 712 | Mot1 SUMO dose inactive
CCNC(=S)NNC(=O)c1ccc(=O)n(Cc2ccccc2)c1	Mot1-301 SUMO 834 | Mot1 SUMO dose inactive
CC(C)C(=O)Nc1ccc(-c2nc3cccnc3o2)cc1	Mot1-301 SUMO 666 (no result: NALP1 inh) | Mot1 SUMO dose inactive
C/C(CC(=O)NC1CCCCC1)=N\NC(=O)Cc1ccc(-c2ccccc2)cc1	Mot1-301 SUMO 437 | Mot1 SUMO dose inactive
CNC(=S)NNC(=O)c1ccc(=O)n(Cc2cccc(C(F)(F)F)c2)c1	none
COc1ccc(CC(NC(C)=O)C(=O)NC2CCN(C(=O)Nc3ccccc3C)CC2)cc1OC (stereo unspecified)	none
CCOc1ccccc1NC(=O)c1ccc2c(c1)C(=O)N(CC(C)C)C2=O	Mot1-301 SUMO 551 | Mot1 SUMO dose inactive
Cc1cccc(/C(N)=N/OC(=O)Cc2cccc3ccccc23)c1	none
COc1cc2cnc(-c3ccsc3)cc2cc1OC	none (no result: PolyA inhibitor, NALP1 inh)
CCC(c1nc2ccccc2c(=O)n1-c1nc2ccccc2s1)N1C(=O)c2ccccc2C1=O (stereo unspecified)	Mot1-301 SUMO 359 | Mot1 SUMO dose inactive
COc1ccc(-c2ccc(-c3noc(-c4ccccc4)n3)c(OC)n2)cc1	none
O=C1CCN(Cc2ccccc2)CCN1CCOc1ccccc1	Mot1-301 SUMO 858 | Mot1 SUMO dose inactive
CC1(C(=O)NCc2ccccc2)Oc2ccccc2NC1=O (stereo unspecified)	none
COc1ccc(CCNC(=O)c2cc(-c3ccco3)on2)cc1OC	PolyA inhibitor inconclusive, Mot1-301 SUMO 566 | Mot1 SUMO dose inactive
COc1cccc(NC(=O)Nc2cc(C(=O)NC(C)C)ccc2N2CC3CC(C2)c2cccc(=O)n2C3)c1 (stereo unspecified)	Mot1-301 SUMO 402 | Mot1 SUMO dose inactive
Cn1c(=O)c2c(SCC(=O)NCc3ccco3)nc(CC(C)(C)C)nc2n(C)c1=O	none
S=C(NCCc1c[nH]c2ccccc12)NC1CC1	Mot1-301 SUMO 401 | Mot1 SUMO dose inactive
O=[N+]([O-])c1cccnc1NCCc1ccccc1	none
O=C(c1ccc([N+](=O)[O-])o1)N1CCN(c2nc3c(Cl)cccc3s2)CC1	Mot1-301 SUMO 769 (no result: NALP1 inh) | Mot1 SUMO dose inactive
Cc1cccc(C(=O)NCC(=O)NCCSc2ccc(Br)cc2)c1	none (no result: NALP1 inh, Mot1-301 SUMO)
CC1CC1C(=O)OCc1cc(=O)n2cc(Br)ccc2n1 (stereo unspecified)	none
COc1ccc2nc(NC(=O)CSCc3c(C)noc3C)sc2c1	none (no result: NALP1 inh)
C[C@H](NC(=O)[C@H](Cc1ccccc1)n1c(=O)[nH]c2ccccc2c1=O)C(=O)N1CCC[C@H]1C(=O)O	none
COc1ccccc1NC(=O)NCCc1c[nH]c2ccccc12	Mot1-301 SUMO 840 (no result: NALP1 inh) | Mot1 SUMO dose inactive
COc1nc(-c2ccccc2)ccc1-c1noc(-c2ccccc2)n1	Mot1-301 SUMO 558 | Mot1 SUMO dose inactive
CN(C)C(CNC(=O)CNC(=O)c1ccc(Br)cc1)c1ccccc1 (stereo unspecified)	Mot1-301 SUMO 599 | Mot1 SUMO dose inactive
CN=C1SC(CC(=O)Nc2sc(C)c(C)c2C(=O)OC)C(=O)N1C (stereo unspecified)	none
COc1cc(OC)cc(C(=O)/C=C2\Sc3ccccc3N2C)c1	none

Compound activity (PubChem BioAssay)
